Over roughly 33,000 sequences, “e-score” has its median near -0.05; the highest 2% begin near 0.38. This is one part of a sample in which the highest values are shown more often than they occur.
target: T1, SIX1-Q177R homeodomain (human, UniProt Q15475 108-198, Q177R); test: universal protein binding microarray; Universal all-10-mer PBM (8x60K, AMADID 030236), 300 nM GST-tagged protein, Alexa Fluor 488 anti-GST; buffer, salt, pH and temperature not stated (as in Berger); high values mean tight binding; settings: protein: ivt; tags: N-terminal GST; dsDNA, one strand shown
T1 sequence: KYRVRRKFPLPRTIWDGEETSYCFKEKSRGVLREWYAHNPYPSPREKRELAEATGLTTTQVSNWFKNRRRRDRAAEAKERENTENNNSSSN
In short: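 Binding was expressed as 8-mer E-scores calculated with the Universal PBM Analysis Suite. The GST-tagged homeodomains, made by in vitro transcription/translation, were applied in duplicate at 300 nM final concentration to universal 'all 10-mer' protein binding microarrays (8×60K format).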

Row | Sequence | binding signal
1 | GTCCAACA | 0.216 ± 0.00357 E-score
2 | CGGGGTGA | 0.166 ± 0.0603 E-score
3 | ACCGAAGT | 0.167 ± 0.0104 E-score
4 | ACCGAACC | 0.197 ± 0.00959 E-score
5 | ACTGACAA | 0.153 ± 0.0151 E-score
6 | CAGTGTAC | 0.4035 ± 0.00271 E-score
7 | CCCCGCCG | 0.241 ± 0.0442 E-score
8 | TGTTGAAA | 0.219 ± 0.0411 E-score
9 | GATTAACA | 0.162 ± 0.0238 E-score
10 | AAAGTGTG | 0.184 ± 0.0165 E-score
11 | GTGTTCCA | 0.361 ± 0.00459 E-score
12 | CGATACTC | 0.211 ± 0.00408 E-score
13 | ACCAGTGG | 0.189 ± 0.0039 E-score
14 | GTTGGGGA | 0.218 ± 0.00618 E-score
15 | AAGGTGCA | 0.222 ± 0.0217 E-score
16 | ACCCAAGA | 0.163 ± 0.00205 E-score
17 | CAGACACG | 0.353 ± 0.0179 E-score
18 | TAATGACA | 0.203 ± 0.0464 E-score
19 | CACGCACG | 0.304 E-score
20 | CACGCTCG | 0.242 ± 0.0063 E-score
21 | CACGGAAA | 0.188 ± 0.0559 E-score
22 | CACCCACC | 0.252 ± 0.0101 E-score

Row | Sequence | binding signal
23 | GTGTCGTA | 0.45 ± 0.0119 E-score
24 | CACCATGA | 0.289 ± 0.0156 E-score
25 | AACGTACA | 0.185 ± 0.0191 E-score
26 | ACCGGTGC | 0.238 ± 0.0365 E-score
27 | GTCACGAC | 0.164 ± 0.0297 E-score
28 | GTGTGACA | 0.436 ± 0.0156 E-score
29 | ATCAACAC | 0.3939 ± 0.00328 E-score
30 | ACCACGCA | 0.24 ± 0.0201 E-score
31 | ACACACGC | 0.267 ± 0.0306 E-score
32 | AAGGTGTG | 0.369 ± 0.0137 E-score
33 | AGTGTGCA | 0.185 ± 0.00583 E-score
34 | GTATGATA | 0.18 ± 0.0375 E-score
35 | GAATAACA | 0.151 ± 0.00831 E-score
36 | AGTGTGTC | 0.283 ± 0.029 E-score
37 | CACCGACA | 0.374 ± 0.0291 E-score
38 | TAACACTA | 0.384 ± 0.0373 E-score
39 | ACACGCCG | 0.404 ± 0.009 E-score
40 | CCCAACAA | 0.199 ± 0.00812 E-score
41 | GTGTGCGA | 0.173 ± 0.0312 E-score
42 | AAGGGTGT | 0.4645 ± 0.00313 E-score
43 | TAGAGTCA | 0.196 ± 0.0118 E-score
44 | CGTGTTAC | 0.408 ± 0.00576 E-score

Row | Sequence | binding signal
45 | TACTGACA | 0.22 ± 0.0513 E-score
46 | GGCGGATA | 0.22 ± 0.0151 E-score
47 | CGGGTATA | 0.21 ± 0.00983 E-score
48 | AAGTAATC | 0.163 ± 0.0142 E-score
49 | TAGTGAGA | 0.154 ± 0.0331 E-score
50 | ACACAACC | 0.219 ± 0.0237 E-score
51 | CACTCTGG | 0.187 ± 0.00384 E-score
52 | AGGGATCG | 0.216 ± 0.00653 E-score
53 | ATCTACAC | 0.404 ± 0.0153 E-score
54 | AAAGTGTT | 0.285 ± 0.0563 E-score
55 | CCGTGGTA | 0.166 ± 0.0401 E-score
56 | GGAGTAAC | 0.157 ± 0.0575 E-score
57 | AATCTACA | 0.22 ± 0.0213 E-score
58 | ACACGTCT | 0.344 ± 0.0192 E-score
59 | GACACAAA | 0.224 ± 0.11 E-score
60 | ACGTGTTC | 0.3144 ± 0.00304 E-score
61 | AACACCCG | 0.466 E-score
62 | ACACCATC | 0.4671 ± 0.000891 E-score
63 | CGCACCCA | 0.193 ± 0.0349 E-score
64 | AAGTTACA | 0.171 ± 0.00584 E-score
65 | CTAGACAC | 0.393 ± 0.0124 E-score
66 | AACACGCA | 0.396 ± 0.0109 E-score

Row | Sequence | binding signal
67 | ACCCTACC | 0.193 ± 0.0205 E-score
68 | AACAAGTG | 0.172 ± 0.00772 E-score
69 | ACACGTTA | 0.297 ± 0.0383 E-score
70 | ACGTGTAT | 0.321 ± 0.0343 E-score
71 | AAGAGTGT | 0.363 ± 0.0349 E-score
72 | CACTACAA | 0.236 ± 0.0147 E-score
73 | GTGTTACA | 0.4422 ± 0.00139 E-score
74 | ATGGCCGA | 0.155 ± 0.00984 E-score
75 | CGACACCC | 0.488 ± 0.01 E-score
76 | CTAGATAC | 0.165 ± 0.0452 E-score
77 | ATACTACA | 0.257 ± 0.011 E-score
78 | CTACACCC | 0.4824 ± 0.00332 E-score
79 | CGGTGCTA | 0.2 ± 0.00414 E-score
80 | CGCCGTGC | 0.188 ± 0.0146 E-score
81 | GTACACTA | 0.432 ± 0.0136 E-score
82 | CACTTCCA | 0.202 ± 0.0394 E-score
83 | ATGTCGTG | 0.222 ± 0.0295 E-score
84 | ATGGTGTC | 0.486 ± 0.00186 E-score
85 | CACGATGC | 0.182 ± 0.0345 E-score
86 | AGGGGGAT | 0.23 ± 0.0203 E-score
87 | TCAATACA | 0.212 ± 0.0334 E-score
88 | AAAGGTGT | 0.452 ± 0.0138 E-score

Row | Sequence | binding signal
89 | ATAGTACA | 0.312 ± 0.0122 E-score
90 | TACCGACA | 0.166 ± 0.00446 E-score
91 | AATACACT | 0.327 ± 0.0629 E-score
92 | GTGCTCCA | 0.183 ± 0.0244 E-score
93 | CAGGCAGG | 0.186 ± 0.0165 E-score
94 | GGGTACAA | 0.17 ± 0.0208 E-score
95 | ACCATGAA | 0.1618 ± 0.00147 E-score
96 | CCTACACG | 0.398 ± 0.0115 E-score
97 | AGGGGTGC | 0.221 ± 0.0348 E-score
98 | CAACCCCA | 0.173 ± 0.00554 E-score
99 | ACACGACG | 0.368 ± 0.0133 E-score
100 | AGTGTGAG | 0.208 ± 0.00245 E-score
101 | CACCTTTA | 0.223 ± 0.0267 E-score
102 | CGGGATAC | 0.281 ± 0.0031 E-score
103 | AGAAGGTG | 0.302 ± 0.0205 E-score
104 | GAGTGTTA | 0.407 ± 0.0179 E-score
105 | AACCACAC | 0.281 ± 0.0163 E-score
106 | CACCGTGG | 0.333 ± 0.0206 E-score
107 | TATTGACA | 0.194 ± 0.0479 E-score
108 | GACCCGCC | 0.18 ± 0.0248 E-score
109 | GAACGACA | 0.238 ± 0.0152 E-score
110 | GTATTCTA | 0.1741 ± 0.00132 E-score
